According to PubChem BioAssay AID1159580 (chemical genetic matrix, 2015):
In all, about 5,500 compounds went through this assay and about 2,000 (36%) were called active. Not shown: some 18% with an inconclusive outcome. Rule as the data show it: active = normalized growth mostly below about 0.91 (no sharp cut-off); inconclusive = no clear call, values can overlap the other calls; inactive = mostly above about 0.92. The list shows a part of the results.

Test: chemical genetic growth profiling, strain panel (AID 1159580);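 also: tested at 20 µM; growth read once vehicle control cultures reached saturation at 30 °C; 1 = growth at the plate median or of vehicle wells; lower values mean less growth of the strain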
Conditions: S. cerevisiae deletion strains, growth OD

Measured: normalized growth

COC(=O)C(C)(N)Cc1ccc(O)cc1 (centres undefined)
inactive: locus YAL013W, strain DEP1, active compounds read low 0.991 | locus YAL040C, strain CLN3, active compounds read low 0.987 | locus YCL061C, strain MRC1 (second series), active compounds read low 1.01 | locus YDR363W, strain ESC2, active compounds read low 0.966 | locus YER002W, strain NOP16, active compounds read low 1.01 | locus YGR078C, strain PAC10, active compounds read low 0.976 | locus YMR307W, strain GAS1, active compounds read low 0.974 | locus YNL153C, strain GIM3, active compounds read low 1.03 | locus YNL175C, strain NOP13, active compounds read low 0.996 | locus YNL197C, strain WHI3, active compounds read low 0.99 | locus YNL224C, strain SQS1, active compounds read low 0.997 | locus YOR083W, strain WHI5 (second series), active compounds read low 1.01 | locus YPL055C, strain LGE1, active compounds read low 0.988 | locus YPL241C, strain CIN2, active compounds read low 1.01
